Results taken from PubChem BioAssay (EPA / NIEHS).
Records with an inconclusive call do not appear. Calls of active or inactive are those of the source. How the source made its calls: active means hit-call score of the fitted dose curve at least 0.9, where 1 is the maximum; inconclusive means response in the unintended direction; inactive means score below 0.9.

Assays:
[1] = target: human Peroxisome Proliferator-activated Receptor delta (PPARd), PPARD (gene 5467) (UniProt Q03181); test: ATG_PPARd_TRANS: Attagene TRANS-FACTORIAL HepG2 Assay for human Peroxisome Proliferator-activated Receptor delta (PPARd) (AID 2283002)
How it was run: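 Read-out is induced reporter mRNA, quantified by RT-PCR with fluorescent labelling and capillary electrophoresis after 24 h dosing. Cells are HepG2 transiently carrying multiple GAL4-UAS reporter units driven by exogenous NR-GAL4 chimeras; DMSO serves as baseline.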

[2] = target: Retinoic acid receptor alpha (Homo sapiens) (UniProt P10276); test: ATG_RARa_TRANS: Attagene TRANS-FACTORIAL HepG2 Assay for human Retinoic Acid Receptor alpha (RARa) (AID 2283005)
How it was run: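 Reporter transcripts, measured by RT-PCR with fluorescent labeling and capillary electrophoresis after 24 h dosing, reflect activity of an exogenous human RARa–GAL4 fusion in transiently transfected HepG2. Fitted for increase relative to DMSO.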

[3] = target: Nuclear receptor subfamily 1 group I member 2 (Homo sapiens) (UniProt O75469); test: ATG_PXR_TRANS: Attagene TRANS-FACTORIAL HepG2 Assay for human Pregnane X Receptor (PXR) (AID 2283008)
How it was run: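 HepG2 cells transiently transfected with GAL4-UAS reporter units and PXR-Gal4 chimera, exposed 24 h. Reporter mRNA quantified by RT-PCR, fluorescent labelling, HpaI digestion and capillary electrophoresis; gain of signal vs DMSO.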

[4] = target: human Retinoic Acid Receptor gamma (RARg), RARG (gene 5916) (UniProt P13631); test: ATG_RARg_TRANS: Attagene TRANS-FACTORIAL HepG2 Assay for human Retinoic Acid Receptor gamma (RARg) (AID 2283009)
How it was run: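 Transient transfection of HepG2 with multi-reporter constructs, then 24 h chemical treatment. Total RNA isolated, reverse-transcribed, PCR-amplified, fluorescently labelled and resolved by capillary electrophoresis; activity scored as mRNA induction versus DMSO.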

[5] = target: human RAR-related Orphan Receptor beta (RORb), RORB (gene 6096) (UniProt Q92753); test: ATG_RORb_TRANS: Attagene TRANS-FACTORIAL HepG2 Assay for human RAR-related Orphan Receptor beta (RORb) (AID 2283010)
How it was run: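 Readout is reporter-gene mRNA induction, detected as fluorescence after RT-PCR and capillary electrophoresis, fitted for gain of signal against DMSO controls. Transiently transfected HepG2 liver cells carrying GAL4-UAS reporter constructs were treated for 24 hours.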

[6] = target: human Retinoid X Receptor beta (RXRb), RXRB (gene 6257) (UniProt P28702); test: ATG_RXRb_TRANS: Attagene TRANS-FACTORIAL HepG2 Assay for human Retinoid X Receptor beta (RXRb) (AID 2283013)
How it was run: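 Transfect HepG2 with GAL4-UAS multi-reporter constructs (chimeric NR-Gal4, TRANS format); dose compound 24 h; isolate RNA, RT-PCR, FAM primer extension, HpaI digest; quantify by capillary electrophoresis; positive direction vs DMSO.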

[7] = target: human Thyroid Receptor alpha (THRa1), THRA (gene 7067) (UniProt P10827); test: ATG_THRa1_TRANS: Attagene TRANS-FACTORIAL HepG2 Assay for human Thyroid Receptor alpha (THRa1) (AID 2283014)
How it was run: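 Transient HepG2 transfection, NR-Gal4 chimera driving GAL4-UAS reporters; 24 h compound exposure; total RNA, oligo(dT) RT, PCR, fluorescent primer extension, capillary electrophoresis. Upward direction vs DMSO control.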

[8] = target: Peroxisome proliferator-activated receptor gamma (Homo sapiens) (UniProt P37231); test: ATG_PPARg_TRANS: Attagene TRANS-FACTORIAL HepG2 Assay for human Peroxisome Proliferator-activated Receptor-gamma (PPARg) (AID 2283007)
How it was run: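 HepG2 cells transiently transfected with multiplexed GAL4-UAS reporter units and exogenous chimeric NR-Gal4 proteins; reporter mRNA quantified after 24 h compound exposure by RT-PCR, fluorescent labelling, HpaI digestion and capillary electrophoresis; gain-of-signal fitted versus DMSO baseline.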

[9] = target: Retinoic acid receptor RXR-alpha (Homo sapiens) (UniProt P19793); test: ATG_RXRa_TRANS: Attagene TRANS-FACTORIAL HepG2 Assay for human Retinoid X Receptor alpha (RXRa) (AID 2283012)
How it was run: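 Transient transfection of human HepG2 with multiple GAL4-UAS reporter constructs; 24 h compound exposure; total RNA isolated, reverse-transcribed, PCR-amplified, 6-FAM labelled, HpaI-cut, resolved by capillary electrophoresis. Positive-direction fit versus DMSO.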

[10] = target: human Vitamin D Receptor (VDR), VDR (gene 7421) (UniProt P11473); test: ATG_VDR_TRANS: Attagene TRANS-FACTORIAL HepG2 Assay for human Vitamin D Receptor (VDR) (AID 2283022)
How it was run: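 RT-PCR/capillary electrophoresis read-out of reporter mRNA induction in transiently transfected HepG2; 24 h dosing; chimeric NR-Gal4 (TRANS format); gain-of-signal fit against DMSO baseline.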

[11] = target: human RAR-related Orphan Receptor gamma (RORg), RORC (gene 6097) (UniProt P51449); test: ATG_RORg_TRANS: Attagene TRANS-FACTORIAL HepG2 Assay for human RAR-related Orphan Receptor gamma (RORg) (AID 2283011)
How it was run: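 Transient MRTU transfection of HepG2 (TRANS format, exogenous NR-Gal4 chimera). 24 h dosing. Total RNA → oligo(dT) RT → PCR → 6-FAM labelling → HpaI cut → CE. Gain vs DMSO.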

[12] = target: human Retinoic Acid Receptor beta (RARb), RARB (gene 5915) (UniProt P10826); test: ATG_RARb_TRANS: Attagene TRANS-FACTORIAL HepG2 Assay for human Retinoic Acid Receptor beta (AID 2283004)
How it was run: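 Readout is reporter mRNA induction: RNA reverse-transcribed, PCR-amplified, FAM-labelled, HpaI-cut and resolved by capillary electrophoresis. Transiently transfected HepG2 cells carrying exogenous NR–Gal4 chimeras were dosed for 24 h; activity fitted upward relative to DMSO.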

Measured: AC50

Nuclear receptor subfamily 1 group I member 2 (Homo sapiens), sequence (O75469 whole entry, looked up, the tested form may be a part): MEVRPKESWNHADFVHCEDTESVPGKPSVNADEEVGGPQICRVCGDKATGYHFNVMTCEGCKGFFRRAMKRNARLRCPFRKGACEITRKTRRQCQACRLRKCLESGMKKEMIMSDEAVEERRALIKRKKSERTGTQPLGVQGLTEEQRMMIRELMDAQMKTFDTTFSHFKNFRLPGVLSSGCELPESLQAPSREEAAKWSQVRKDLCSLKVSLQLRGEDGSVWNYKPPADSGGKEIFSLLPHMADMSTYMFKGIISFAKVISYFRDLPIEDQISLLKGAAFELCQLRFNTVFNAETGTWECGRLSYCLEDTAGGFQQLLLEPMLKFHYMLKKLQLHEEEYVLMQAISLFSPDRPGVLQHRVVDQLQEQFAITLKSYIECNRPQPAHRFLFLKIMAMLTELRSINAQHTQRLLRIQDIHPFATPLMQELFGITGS
human RAR-related Orphan Receptor gamma (RORg), RORC (gene 6097), sequence (P51449 whole entry, looked up, the tested form may be a part): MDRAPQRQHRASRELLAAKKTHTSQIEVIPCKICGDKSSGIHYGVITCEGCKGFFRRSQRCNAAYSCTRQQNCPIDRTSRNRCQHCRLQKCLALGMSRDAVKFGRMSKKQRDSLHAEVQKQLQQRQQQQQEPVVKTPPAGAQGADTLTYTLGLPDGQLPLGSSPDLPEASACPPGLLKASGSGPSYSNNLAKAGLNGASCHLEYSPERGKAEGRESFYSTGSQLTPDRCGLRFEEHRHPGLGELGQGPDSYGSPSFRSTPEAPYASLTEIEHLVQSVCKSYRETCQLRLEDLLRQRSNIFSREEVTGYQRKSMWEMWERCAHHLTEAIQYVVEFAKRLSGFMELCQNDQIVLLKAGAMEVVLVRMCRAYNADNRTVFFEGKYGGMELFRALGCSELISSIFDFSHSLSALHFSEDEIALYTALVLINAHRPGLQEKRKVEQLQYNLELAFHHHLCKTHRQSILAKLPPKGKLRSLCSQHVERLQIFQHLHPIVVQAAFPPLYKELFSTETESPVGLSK
human Retinoid X Receptor beta (RXRb), RXRB (gene 6257), sequence (P28702 whole entry, looked up, the tested form may be a part): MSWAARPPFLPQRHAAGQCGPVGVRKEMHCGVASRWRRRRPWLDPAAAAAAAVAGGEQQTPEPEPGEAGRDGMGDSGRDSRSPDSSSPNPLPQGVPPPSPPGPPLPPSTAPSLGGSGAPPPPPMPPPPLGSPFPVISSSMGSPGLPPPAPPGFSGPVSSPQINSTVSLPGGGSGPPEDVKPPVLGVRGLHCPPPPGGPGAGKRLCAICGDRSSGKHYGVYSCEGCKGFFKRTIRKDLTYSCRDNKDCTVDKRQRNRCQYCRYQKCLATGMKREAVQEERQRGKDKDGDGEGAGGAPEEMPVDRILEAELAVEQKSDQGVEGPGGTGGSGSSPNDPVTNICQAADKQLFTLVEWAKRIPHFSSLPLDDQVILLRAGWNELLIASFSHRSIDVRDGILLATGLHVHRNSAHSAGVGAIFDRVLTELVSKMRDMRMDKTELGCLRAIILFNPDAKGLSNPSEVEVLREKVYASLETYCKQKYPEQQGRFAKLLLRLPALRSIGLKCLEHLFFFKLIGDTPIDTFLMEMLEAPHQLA
Retinoic acid receptor alpha (Homo sapiens), sequence (P10276 whole entry, looked up, the tested form may be a part): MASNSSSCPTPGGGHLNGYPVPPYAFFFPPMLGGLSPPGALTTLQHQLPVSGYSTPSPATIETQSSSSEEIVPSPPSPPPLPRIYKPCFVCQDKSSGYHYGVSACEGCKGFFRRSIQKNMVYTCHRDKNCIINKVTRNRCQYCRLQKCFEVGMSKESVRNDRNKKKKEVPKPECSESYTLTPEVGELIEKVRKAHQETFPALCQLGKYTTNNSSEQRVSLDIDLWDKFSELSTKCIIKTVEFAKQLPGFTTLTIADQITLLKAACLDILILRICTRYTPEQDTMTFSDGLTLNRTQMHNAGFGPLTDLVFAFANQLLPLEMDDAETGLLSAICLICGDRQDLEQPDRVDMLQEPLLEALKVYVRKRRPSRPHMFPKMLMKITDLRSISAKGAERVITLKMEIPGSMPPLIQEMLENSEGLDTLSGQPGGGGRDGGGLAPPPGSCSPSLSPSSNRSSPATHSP
human Peroxisome Proliferator-activated Receptor delta (PPARd), PPARD (gene 5467), sequence (Q03181 whole entry, looked up, the tested form may be a part): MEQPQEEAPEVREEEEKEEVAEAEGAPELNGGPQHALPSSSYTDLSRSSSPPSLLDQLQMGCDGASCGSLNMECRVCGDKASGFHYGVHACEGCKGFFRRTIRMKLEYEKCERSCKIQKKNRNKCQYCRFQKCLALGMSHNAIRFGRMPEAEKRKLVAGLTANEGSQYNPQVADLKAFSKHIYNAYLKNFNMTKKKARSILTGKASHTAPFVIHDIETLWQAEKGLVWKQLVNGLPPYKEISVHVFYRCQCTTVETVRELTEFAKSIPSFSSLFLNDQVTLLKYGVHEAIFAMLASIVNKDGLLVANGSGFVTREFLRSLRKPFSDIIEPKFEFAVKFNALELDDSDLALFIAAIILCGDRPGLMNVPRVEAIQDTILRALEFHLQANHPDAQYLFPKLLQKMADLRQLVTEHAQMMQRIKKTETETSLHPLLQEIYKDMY
human Vitamin D Receptor (VDR), VDR (gene 7421), sequence (P11473 whole entry, looked up, the tested form may be a part): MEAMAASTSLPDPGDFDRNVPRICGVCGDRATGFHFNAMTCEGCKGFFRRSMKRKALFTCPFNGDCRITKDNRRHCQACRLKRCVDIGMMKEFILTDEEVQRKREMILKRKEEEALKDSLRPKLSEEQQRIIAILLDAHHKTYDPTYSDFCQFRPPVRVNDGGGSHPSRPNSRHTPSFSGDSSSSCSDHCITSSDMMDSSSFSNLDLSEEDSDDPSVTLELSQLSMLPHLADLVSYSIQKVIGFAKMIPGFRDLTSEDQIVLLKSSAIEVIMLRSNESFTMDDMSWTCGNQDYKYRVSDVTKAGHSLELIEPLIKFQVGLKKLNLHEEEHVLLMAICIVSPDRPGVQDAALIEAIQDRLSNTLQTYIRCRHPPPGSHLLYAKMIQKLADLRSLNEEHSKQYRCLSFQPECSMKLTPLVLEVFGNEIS
Peroxisome proliferator-activated receptor gamma (Homo sapiens), sequence (P37231 whole entry, looked up, the tested form may be a part): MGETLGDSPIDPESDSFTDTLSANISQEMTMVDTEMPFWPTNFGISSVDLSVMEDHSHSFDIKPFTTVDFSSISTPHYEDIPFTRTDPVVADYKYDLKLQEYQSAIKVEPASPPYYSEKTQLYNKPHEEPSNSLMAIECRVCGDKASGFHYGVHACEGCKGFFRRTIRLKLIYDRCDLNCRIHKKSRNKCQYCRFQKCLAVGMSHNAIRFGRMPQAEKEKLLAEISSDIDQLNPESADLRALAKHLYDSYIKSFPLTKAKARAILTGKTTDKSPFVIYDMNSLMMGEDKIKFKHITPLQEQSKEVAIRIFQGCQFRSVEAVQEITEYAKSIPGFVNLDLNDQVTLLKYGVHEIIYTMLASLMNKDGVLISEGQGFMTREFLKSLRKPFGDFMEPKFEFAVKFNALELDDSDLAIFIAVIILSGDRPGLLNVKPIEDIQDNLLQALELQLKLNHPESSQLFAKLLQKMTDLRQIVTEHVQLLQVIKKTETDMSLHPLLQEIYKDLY
Retinoic acid receptor RXR-alpha (Homo sapiens), sequence (P19793 whole entry, looked up, the tested form may be a part): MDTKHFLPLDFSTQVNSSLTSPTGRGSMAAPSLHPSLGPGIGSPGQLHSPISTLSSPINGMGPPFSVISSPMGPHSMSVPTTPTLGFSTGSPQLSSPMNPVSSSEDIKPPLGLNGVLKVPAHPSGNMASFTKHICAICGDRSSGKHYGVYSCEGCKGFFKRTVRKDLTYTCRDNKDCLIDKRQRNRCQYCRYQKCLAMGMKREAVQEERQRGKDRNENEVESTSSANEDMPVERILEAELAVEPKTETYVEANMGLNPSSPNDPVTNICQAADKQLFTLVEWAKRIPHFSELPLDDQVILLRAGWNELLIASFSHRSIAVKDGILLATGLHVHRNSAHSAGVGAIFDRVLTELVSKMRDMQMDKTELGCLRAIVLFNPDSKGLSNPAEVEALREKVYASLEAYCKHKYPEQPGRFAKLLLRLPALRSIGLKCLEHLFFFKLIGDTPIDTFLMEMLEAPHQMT
human Thyroid Receptor alpha (THRa1), THRA (gene 7067), sequence (P10827 whole entry, looked up, the tested form may be a part): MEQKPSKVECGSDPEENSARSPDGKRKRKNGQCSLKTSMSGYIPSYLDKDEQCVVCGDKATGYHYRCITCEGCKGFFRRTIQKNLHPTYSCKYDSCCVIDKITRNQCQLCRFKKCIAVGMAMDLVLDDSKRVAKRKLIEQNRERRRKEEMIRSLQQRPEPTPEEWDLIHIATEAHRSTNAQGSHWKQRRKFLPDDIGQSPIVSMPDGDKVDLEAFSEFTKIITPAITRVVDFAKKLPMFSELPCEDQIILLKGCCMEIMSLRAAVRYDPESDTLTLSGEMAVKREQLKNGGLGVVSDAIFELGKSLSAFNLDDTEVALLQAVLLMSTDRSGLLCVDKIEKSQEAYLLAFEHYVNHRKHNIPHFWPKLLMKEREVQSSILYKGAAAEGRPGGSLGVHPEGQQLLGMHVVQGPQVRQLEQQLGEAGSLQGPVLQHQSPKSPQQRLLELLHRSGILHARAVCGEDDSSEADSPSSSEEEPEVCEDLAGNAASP
human RAR-related Orphan Receptor beta (RORb), RORB (gene 6096), sequence (Q92753 whole entry, looked up, the tested form may be a part): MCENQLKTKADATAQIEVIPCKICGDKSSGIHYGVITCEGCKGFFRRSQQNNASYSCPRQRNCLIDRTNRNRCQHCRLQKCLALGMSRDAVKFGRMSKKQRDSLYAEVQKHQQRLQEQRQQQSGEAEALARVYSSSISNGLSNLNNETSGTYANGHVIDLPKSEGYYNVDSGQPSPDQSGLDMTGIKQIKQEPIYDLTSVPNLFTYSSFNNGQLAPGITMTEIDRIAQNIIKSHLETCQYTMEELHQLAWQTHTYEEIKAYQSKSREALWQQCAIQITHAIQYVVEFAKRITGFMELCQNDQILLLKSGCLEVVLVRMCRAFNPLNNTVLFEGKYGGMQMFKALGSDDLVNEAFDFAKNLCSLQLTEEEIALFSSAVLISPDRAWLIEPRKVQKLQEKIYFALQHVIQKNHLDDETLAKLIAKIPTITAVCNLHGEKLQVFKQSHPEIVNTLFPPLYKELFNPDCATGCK

C=C1C2CCC(C2)C1(C)C (stereo unspecified)
active: [3] 18.9 µM
inactive: [1] | [2] | [4] | [5] | [6] | [7]

CCC(=O)Oc1ccc(/C(CC)=C(\CC)c2ccc(OC(=O)CC)cc2)cc1
inactive: [1] | [9] | [10]
active: [8] 18.5 µM | [3] 4.5 µM

CC(=O)c1ccc[nH]1
inactive: [1] | [2] | [11] | [9] | [6] | [7]

Cc1ccc2c(c1)C(=O)c1ccccc1C2=O
inactive: [1] | [4] | [9] | [6] | [10]
active: [8] 15.1 µM | [3] 6.18 µM

NC(=O)N=NC(N)=O
inactive: [1] | [8] | [3] | [11] | [9]

C[C@]12CCC(=O)C=C1CC[C@@H]1[C@@H]2C(=O)C[C@@]2(C)[C@H]1CC[C@]2(O)C(=O)CO
active: [3] 26.9 µM
inactive: [1] | [8] | [11] | [9] | [6]

CC(=O)C=CC1C(C)=CCC(C)C1(C)C (stereo unspecified)
inactive: [1] | [8] | [9] | [7] | [10]
active: [3] 1.42 µM | [6] 68.5 µM

CCN(CC#N)c1cccc(C)c1
inactive: [1] | [12] | [3] | [11] | [10]

Oc1ccc(Cl)cc1Cc1cc(Cl)ccc1O
inactive: [1] | [9] | [7] | [10]
active: [8] 4.51 µM | [3] 2.94 µM

O=C(O)CCCC[C@@H]1SC[C@@H]2NC(=O)N[C@@H]21
not listed: [4] | [6] | [11] | [12]
inactive: all other assays above

CC(C)c1ccc2c(c1)CC[C@H]1[C@](C)(CN)CCC[C@]21C
active: [8] 6.02 µM | [9] 6.76 µM
inactive: [1] | [3] | [10]

CCC(Cc1ccccc1)(C(=O)c1ccc(N2CCOCC2)cc1)N(C)C (stereo unspecified)
inactive: [1] | [11] | [9] | [7] | [10]
active: [8] 35.1 µM | [3] 2.42 µM

C=CC(C)(CCC=C(C)C)OC(=O)CC(C)C (stereo unspecified)
active: [8] 58.2 µM | [3] 11.8 µM
inactive: [1] | [9] | [7] | [10]

Cc1cccc(N(C)C(=S)Oc2ccc3ccccc3c2)c1
inactive: [1] | [9] | [7] | [10]
active: [8] 2.88 µM | [3] 0.337 µM | [6] 32.6 µM

CC(CC=O)CCCC(C)(C)O (stereo unspecified)
not listed: [2] | [4] | [11] | [12]
inactive: all other assays above

O=S1(=O)OC(c2ccc(O)cc2)(c2ccc(O)cc2)c2ccccc21
inactive: [1] | [8] | [3] | [9] | [6] | [7] | [10]

C=COCCCC
inactive: [1] | [2] | [11] | [7]
